Laboratory results from PubChem BioAssay AID1863 (Southern Research Specialized Biocontainment Screening …, 2009).
Where “and” joins values, the source holds several entries; their conditions need not be identical. Equal values may be shown once. Hit rate of the full screen: of about 300,000 compounds, about 480 (0.16%) were called active.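 Rule for the calls: active = inhibition over 29.93%, a cutoff 3 SD above the screen mean, later confirmed by dose response; inconclusive = inhibition over 29.93% but no dose response follow-up; inactive = inhibition at most 29.93% or unconfirmed.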 The list is a sample of the results. Potency and affinity values are given separately.

Experiment: inhibitors of PhoP regulon expression, primary screen, Salmonella Typhimurium, GFP reporter (AID 1863);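 note: 0% = low Mg2+ inducing control and 100% = high Mg2+ repressing control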
Settings: S. Typhimurium PhoP-regulated promoter GFP reporter, 4 h; at 50 µM; active compounds read high

inhibition, inactive:
C#CCOCCOCCOCCNc1nc(N2CCN(C(=O)CCCCCCCCCCNC(=O)[C@H](CCCCN)n3cc(C[C@@H](C)CC)nn3)CC2)nc(N2CCN(C(=O)CCCCCCCCCCNC(=O)[C@H](CCCCN)n3cc(C[C@@H](C)CC)nn3)CC2)n1 20.6%, C#CCOCCOCCOCCNc1nc(N2CCN(C(=O)CCCCCCCCCCNC(=O)[C@H](CCCCN)n3cc(CCO)nn3)CC2)nc(N2CCN(C(=O)CCCCCCCCCCNC(=O)[C@H](CCCN=C(N)N)n3cc(C[C@@H](C)CC)nn3)CC2)n1 25.8%, C#CCOCCOCCOCCNc1nc(N2CCN(C(=O)CCCCCCCCCCNC(=O)[C@H](CCCCN)n3cc(CCCC(=O)O)nn3)CC2)nc(N2CCN(C(=O)CCCCCCCCCCNC(=O)[C@H](CCCN=C(N)N)n3cc(C[C@@H](C)CC)nn3)CC2)n1 -5.84%, C#CCOCCOCCOCCNc1nc(N2CCN(C(=O)CCCCCCCCCCNC(=O)[C@H](CCCCN)n3cc(C)nn3)CC2)nc(N2CCN(C(=O)CCCCCCCCCCNC(=O)[C@H](CCCN=C(N)N)n3cc(C[C@@H](C)CC)nn3)CC2)n1 23.8%, Cc1cc(C)cc(NC(=O)CN(C)S(=O)(=O)c2cccc3nsnc23)c1 -9.89%, CC(C)CCNC(=O)NC(=O)COC(=O)CCN=C1NS(=O)(=O)c2ccccc21 -10.2%, COC(=O)CCC(=O)N1CN2CN(C(=O)CCC(=O)OC)CC([N+](=O)[O-])(C2)C1 -5.21%, c1ccc(Nc2nn[nH]n2)cc1 -21.5%, CC[C@H]1OC(=O)[C@H](C)[C@@H](O[C@H]2C[C@@](C)(OC)[C@@H](O)[C@H](C)O2)[C@H](C)[C@@H](O[C@@H]2O[C@H](C)C[C@H](N(C)C)[C@H]2O)[C@](C)(OC)C[C@@H](C)C(=O)[C@H](C)[C@@H](O)[C@]1(C)O -8.63% and -8.23%, CCC(=O)O[C@@H]1CC(=O)O[C@H](C)CC=CC=C[C@@H](O)[C@H](C)C[C@H](CC=O)[C@H](O[C@H]2O[C@H](C)[C@@H](O[C@H]3C[C@@](C)(O)[C@@H](OC(=O)CC)[C@H](C)O3)[C@H](N(C)C)[C@H]2O)[C@H]1OC -22.5%, CC1CCCN(C(=O)c2ccc(S(=O)(=O)Nc3ccccc3Cl)cc2)C1 (stereo unspecified) 3.82%, Cc1ccc(CN2C(=O)CCC2C(=O)NCCN2CCN(c3cccc(Cl)c3)CC2)cc1 (stereo unspecified) -4.51%, CCOCCCNC(=O)c1ccc2c(c1)ncn2-c1ccc(C)cc1C -8.15%, NC(N)=N/N=C/c1ccc(OCc2ccc(Cl)cc2Cl)cc1 -0.84%, NC(N)=N/N=C/c1ccc(OCc2ccccc2)c(OCc2ccccc2)c1 10.4%, COc1cc(/C=N/N=C(N)N)ccc1OCc1ccc(Cl)cc1 2.42%, NC(N)=N/N=C/c1ccc(OCc2ccccc2)cc1 17.1%, CCn1ncc(Cl)c1C(=O)NC(=S)Nc1c(C)cc(C)cc1[N+](=O)[O-] 8.05%, CC(=O)c1cccc(NC(=O)CCCNC(=O)c2ccc(Cl)cc2)c1 0.5%, O=C(O)[C@@H]1CSC2c3ccccc3C(=O)N21 (stereo partly specified) -0.36%, CSCC[C@H](NC(=O)Nc1ccc(Oc2ccccc2)cc1)C(=O)O 0.47%, COC(=O)CSc1nc(N)c(C#N)c(CC(C)C)c1C#N -5.81%, Cc1ccc(NS(=O)(=O)c2ccc3c(c2)NC(=O)CCS3)cc1F 4.54%, COc1ccc(NC(=O)C/C(C)=N/NC(=O)c2cccs2)c([N+](=O)[O-])c1 6.98%, Oc1ccccc1C(Nc1nccs1)c1ccc2cccnc2c1O (stereo unspecified) 1.53%, COc1ccccc1NC(c1cccnc1)c1ccc2cccnc2c1O (stereo unspecified) 24.8%, Cc1ccc2ccc(C(Nc3ccccn3)c3ccccc3)c(O)c2n1 (stereo unspecified) 26.2%, Oc1c(C(Nc2cccc(C(F)(F)F)c2)c2cccnc2)ccc2cccnc12 (stereo unspecified) 69.6%, O=C(Cc1cccs1)NCc1ccncc1 20.6%, CC1(C)CCC/C(=C\c2ccccc2)C1=O -2.34%, O=S(=O)(/N=C(/NNS(=O)(=O)c1ccccc1)c1ccccc1)c1ccccc1 -3.53%, CCN(CC)CCN(C)c1ccc(N2C(=O)C3CC=CCC3C2=O)cc1[N+](=O)[O-] (stereo unspecified) -7.43%, Oc1ccccc1Nc1nc(NCC2CCCO2)c2ccccc2n1 (stereo unspecified) 13.1%, c1ccc(Nc2nc(NCC3CCCO3)c3ccccc3n2)cc1 (stereo unspecified) -1.89%, Oc1ccc(Nc2nc(NCC3CCCO3)c3ccccc3n2)cc1 (stereo unspecified) -10.2%, COc1ccc(Nc2nc(NCC3CCCO3)c3ccccc3n2)c(OC)c1 (stereo unspecified) 0.13%, COCCOCC(O)CN1CCN(c2ccccc2)CC1 (stereo unspecified) 4.06%, COc1ccccc1-c1noc(-c2ccccc2C(=O)NCC2CCCO2)n1 (stereo unspecified) -3.19%, CCOc1ccc(Nc2nc(N)c3ccccc3n2)cc1 29.9%, Cc1ccc2nc3c(c(Nc4ccccc4)c2c1)CCC3 21.7%, COc1ccc(Nc2c3ccccc3nc3ccccc23)cc1 -2.51%, COc1ccc(Nc2c3c(nc4ccccc24)CCC3)cc1 12.7%, Cc1cc(Nc2cccc(O)c2)c2ccccc2n1 13.6%, Fc1cccc(Nc2c3c(nc4ccccc24)CCC3)c1 6.97%, c1ccc(Nc2c3c(nc4ccccc24)CCC3)cc1 20.2%, O=C(O)c1cccc(Nc2c3ccccc3nc3ccccc23)c1 10.2%, Nc1n[nH]c(N)c1N=Nc1ccccc1F -3.09%, CCC(=O)Nc1ccc(C(=O)CSc2nc(N)cc(N)n2)cc1 4.88%, CS(=O)(=O)N1CCN(c2ccccc2NC(=O)c2cccnc2)CC1 -0.66%, CC(C)CCNC(=O)c1c(CSc2ccccc2)noc1C(=O)NCc1ccccc1 -1.54%, Cc1cc(-c2nnc(SCC(=O)Nc3ccc(F)cc3F)n2N)n[nH]1 -6.5%, COc1ccc(S(=O)(=O)N2CCC(C(=O)Nc3c(F)cccc3F)CC2)cc1 14.7%, Cn1c(=O)[nH]c(=O)c2c1nc(CN1CCN(c3ccc(F)cc3)CC1)n2CCCc1ccccc1 -9.74%, CO[C@@]12[C@H](COC(N)=O)C3=C(C(=O)C(C)=C(N)C3=O)N1C[C@@H]1N[C@@H]12 17.4%, COc1ccc(C(=O)N2CCN(c3ncccn3)CC2)cc1 6.73%, COc1ccc(-n2c(SCc3cccnc3)nc3c(c2=O)SCC3)cc1OC -5.3%, Cc1ccccc1OCC(=O)NCC(=O)N/N=C/c1cccc([N+](=O)[O-])c1 -0.52%, CCS(=O)(=O)Nc1c(C)n(C)n(-c2ccccc2)c1=O -5.83%, NS(=O)(=O)c1ccc(CNC(=O)c2cc(-c3cccnc3)nc3ccc(Br)cc23)cc1 -5.23%, Cc1ccccc1N1CCN(C2CCCN(C(=O)c3ccccn3)C2)CC1 (stereo unspecified) -6.14%, CCn1cc(C(=O)O)c(=O)c2cc(F)c(N3CCN(C(=S)NC(=O)c4cc(OC)cc(OC)c4)CC3)cc21 23.2%, C=CCCCCCCCCC(=O)N1CCN(c2cc3c(cc2F)c(=O)c(C(=O)O)cn3CC)CC1 11.3%, Cc1cccc(C(=O)NC(=S)N2CCN(C(=S)NC(=O)c3cccc(C)c3)CC2)c1 12.1%, CCn1cc(C(=O)O)c(=O)c2cc(F)c(N3CCN(S(=O)(=O)c4ccc(NC(=O)OC)cc4)CC3)cc21 -9.02%, CCn1cc(S(=O)(=O)c2ccc(OC)cc2)c(=O)c2cc(F)c(N3CCN(C)CC3)cc21 -6.69%, CCn1cc(C(=O)O)c(=O)c2cnc(N3CCN(C(=S)NC(=O)c4ccc(OC)cc4)CC3)nc21 1.6%, CCn1cc(C(=O)O)c(=O)c2cc(F)c(N3CCN(S(=O)(=O)c4ccc(Br)cc4)CC3)cc21 3.63%, CCc1sc(C(=O)Nc2cccnc2)cc1Br -5.61%, COc1ccc2[nH]cc(CCNC(=O)c3ccc4ccccc4n3)c2c1 -0.1%, CCC(=O)N1CCc2cc(Br)cc(S(=O)(=O)N3CCC(C(=O)NC(C)C)CC3)c21 3.79%, CNc1cc(CSC)nc(SCc2ccc(Cl)c(Cl)c2)n1 -2.03%, O=C(c1ccc2ncsc2c1)N1CCCCC1 0.96%, O=C(O)CCSc1nc2ccccc2n1Cc1ccccc1 -0.57%, NC(=O)CN(c1ccc([N+](=O)[O-])cc1)S(=O)(=O)c1ccccc1 10%, CN(C)C(=O)/C(C#N)=C\c1cc(Br)c(Sc2ccc(Cl)cc2)o1 2.32%, Cc1nc2c(C)cccn2c(=O)c1NC(=O)c1ccco1 6.47%, CCNC(=O)CN1C(=O)NC2(CCOc3ccccc32)C1=O (stereo unspecified) -2.64%, CCn1cc(C(=O)O)c(=O)c2cnc(N3CCN(C(=S)NC(=O)c4ccc(Cl)cc4)CC3)nc21 30.7%, CCn1cc(C(=O)NCc2cccc(F)c2)c(=O)c2cc(F)c(N3CCN(C(=O)c4ccco4)CC3)cc21 12.3%, CCn1cc(C(=O)O)c(=O)c2cnc(N3CCN(C(=S)NC(=O)c4ccccc4)CC3)nc21 18.2%, CCn1cc(C(=O)N/N=C(/C)c2ccc(F)cc2)c(=O)c2cc(F)c(N3CCCC3)cc21 -8.17%
